Experiments:
Assay in all cases: PBM binding z-score (relative to random genomic background probes); higher = stronger binding; sequences stand for … in GC…GCGATTGACAGCGTAGAATGAAGG
[1] = test system: PPARg:RXRa DBDmut IVT, anti-RXR (DBD mutation: RXRa K156A/R161A, NR concentration 270 nM, RXRa partner concentration 90 nM)
Summary of the method: (§1)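 Custom Agilent 4×180K protein-binding microarrays carried double-stranded probes, each with a 34-nt variable region. These regions held direct-repeat seeds, single-nucleotide variants, half-site ablations and random human genomic background sequences. Ligand-free nuclear receptor dimers were incubated on the arrays for 1 h, antibodies against each partner (one per run) detected binding, and scanned fluorescence was regression-normalized. Binding z-scores take the random background probes as reference.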

[2] = test system: PPARg:RXRa IVT, anti-PPARg (NR concentration 270 nM, RXRa partner concentration 90 nM)
Summary of the method: as §1

[3] = test system: PPARg DBDmut:RXRa IVT, anti-PPARg (DBD mutation: PPARg1 K132A/R137A, NR concentration 270 nM, RXRa partner concentration 90 nM)
Summary of the method: as §1

[4] = test system: PPARg DBDmut IVT, anti-PPARg (DBD mutation: PPARg1 K132A/R137A, NR concentration 270 nM)
Summary of the method: as §1

[5] = test system: PPARg homodimer (NR concentration 180 nM)
Summary of the method: as §1

[6] = test system: PXR:RXRa (NR concentration 270 nM, RXRa partner concentration 90 nM)
Summary of the method: as §1

[7] = test system: PXR homodimer (NR concentration 270 nM)
Summary of the method: as §1

[8] = test system: RARa:RXR (NR concentration 270 nM, RXRa partner concentration 90 nM)
Summary of the method: as §1

[9] = test system: RARa homodimer (NR concentration 270 nM)
Summary of the method: as §1

[10] = test system: RARb:RXRa (NR concentration 270 nM, RXRa partner concentration 90 nM)
Summary of the method: as §1

[11] = test system: RARb homodimer (NR concentration 270 nM)
Summary of the method: as §1

[12] = test system: RARg:RXRa (NR concentration 270 nM, RXRa partner concentration 90 nM)
Summary of the method: as §1

[13] = test system: RARg homodimer (NR concentration 270 nM)
Summary of the method: as §1

[14] = test system: RXRa DBDmut IVT, anti-RXR (DBD mutation: RXRa K156A/R161A, NR concentration 90 nM)
Summary of the method: as §1

[15] = test system: RXRa homodimer (NR concentration 180 nM)
Summary of the method: as §1

[16] = test system: THRa:RXRa (NR concentration 90 nM, RXRa partner concentration 90 nM)
Summary of the method: as §1

[17] = test system: THRa homodimer (NR concentration 90 nM)
Summary of the method: as §1

[18] = test system: VDR:RXRa (NR concentration 270 nM, RXRa partner concentration 90 nM)
Summary of the method: as §1

[19] = test system: VDR homodimer (NR concentration 270 nM)
Summary of the method: as §1

Sequence | PBM binding z-score [1] | PBM binding z-score [2] | PBM binding z-score [3] | PBM binding z-score [4] | PBM binding z-score [5] | PBM binding z-score [6] | PBM binding z-score [7] | PBM binding z-score [8] | PBM binding z-score [9] | PBM binding z-score [10] | PBM binding z-score [11] | PBM binding z-score [12] | PBM binding z-score [13] | PBM binding z-score [14] | PBM binding z-score [15] | PBM binding z-score [16] | PBM binding z-score [17] | PBM binding z-score [18] | PBM binding z-score [19]
CGTCCAAGGTCAGCAAGTCAGTGAAAGCGACGTG | 2.61 | 2.52 | -0.905 | -1.02 | 2.24 | 2.38 | 0.119 | 3.13 | 0.523 | 4.99 | 3.99 | 5.01 | 6 | 2.5 | 4.02 | 3.42 | 1.67 | 2.93 | 1.03
CAAACTAGGTCAAGGTAAAAGTCGGTTTGTGCCA | 8.78 | 8.76 | 1.41 | 0.73 | 1.61 | 1.54 | -0.0973 | 2.24 | 0.604 | 4.42 | 3.47 | 3.84 | 5.09 | 1.52 | 2.93 | 3.03 | 1.49 | 1.79 | 0.742
CGAACTAGGTCATTGACGGGACAGTGAATAGTAA | 8.12 | 8.13 | 2.44 | 0.8 | 1.5 | 1.15 | 0.012 | 1.98 | 0.192 | 3.63 | 2.6 | 4.41 | 4.35 | 2.41 | 2.61 | 2.63 | 0.664 | 1.86 | 0.927
GATACAGGGTCAGGTAGAGGCCAGAGTATGGAAA | 0.739 | 2.45 | 0.9 | 0.631 | 2.28 | 2.96 | 0.741 | 3.47 | 1.29 | 4 | 3.48 | 6.43 | 4.46 | 0.77 | 4.13 | 3.18 | 0.846 | 3.35 | 1.25
TCTAGCAGGCCAGATGGTCACTCAAGAGGTACGG | 0.614 | -0.0638 | -0.764 | -0.948 | -0.88 | -0.46 | -0.899 | -0.205 | -1.39 | 0.242 | 0.18 | 0.0724 | 0.0188 | -0.141 | -0.0633 | -0.597 | -0.77 | -0.443 | -1.21
CCTACTGGGCTATCAGGTCATTGATATCAACGTT | 3.17 | 4.19 | 0.0312 | -0.392 | 0.841 | 1.33 | 0.575 | 1.41 | 0.294 | 1.55 | 2.18 | 1.56 | 1.35 | 0.092 | 0.965 | 3.1 | 2.44 | 1.36 | 1.01
TCTCGGAGGACACGAAGGTCAGAGATTTCCAGAG | 1.66 | 1.24 | -0.127 | -0.972 | 1.21 | 1.86 | 1.02 | 2.11 | -0.144 | 3.4 | 3.84 | 3.05 | 4.12 | 0.78 | 1.99 | 2.92 | 1.1 | 2.26 | 1.7
ACTACCAGGCCAAGGGTCACTCAAGATTAGTCCG | 1.41 | 4.54 | 0.921 | -0.0701 | 2.3 | 3.38 | 0.474 | 4.11 | 1.31 | 3.78 | 4.07 | 4.15 | 3.87 | 0.629 | 4.2 | 3.3 | 1.15 | 3.07 | 2.13
AGAATGAGGTTATCAAGATCAGGGAATTGCGGTC | 3.5 | 2.6 | 0.708 | -0.123 | 0.956 | 1.27 | 0.0679 | 1.67 | 0.465 | 1.71 | 1.07 | 1.5 | 1.12 | 1.46 | 2.19 | 2.49 | 0.835 | 2.56 | 0.805
CCTACTTGGCCAAGGTCATTGATCAGTCAAAGCA | 1.37 | 2.08 | -0.0462 | -0.266 | 2.44 | 3.9 | 1.45 | 3.57 | 1.49 | 3.49 | 3.78 | 4.01 | 3.47 | 2.56 | 3.83 | 3.82 | 3.07 | 3.78 | 3.62
TCTAGTTGGTCAAAGGTCACACGCTCGAAATGCG | 3.58 | 6.36 | 0.719 | 1.69 | 5.16 | 6 | 2.22 | 7.76 | 3.91 | 4.97 | 5.31 | 7.41 | 6.67 | 1.72 | 8.75 | 4.01 | 2.09 | 5.38 | 2.92
GCATATAGGTAATACAAGGTGAAAATCCGATTGT | 3.55 | 3.21 | 0.778 | 0.777 | 0.494 | 0.273 | 0.142 | 1.85 | 0.843 | 0.306 | 0.426 | 0.529 | 0.709 | 0.0693 | 0.677 | 3.98 | 0.487 | 0.212 | 0.0319
CCGACTGGGGGATAAGGTTACCATAAGCCAGCCC | 0.611 | 1.85 | 1.28 | 1.34 | 0.934 | 1.15 | -0.306 | 1.64 | 0.448 | 0.896 | 1.05 | 1.12 | 0.756 | -0.00884 | 1.21 | 2.51 | 2.11 | 0.902 | 0.491
CAAACTAGGTCAAGAGGTTAAAGTCCGCTTCCCG | 8.33 | 8.39 | 1.58 | 0.849 | 2.66 | 3.48 | 0.622 | 4.85 | 1.25 | 4.47 | 4.23 | 6.18 | 5.49 | 1.61 | 5.2 | 3.36 | 1.36 | 4.18 | 1.86

From the supplement of paper PMC6555819
